# Test results: PubChem BioAssay
# Records with an inconclusive call do not appear. Activity calls are given as the source filed them.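 Rule for the calls, unless noted: active = viability loss from added drug above about 55%, and viability with drug at most 40%, in both replicates (limit read from the data, passing the limit was not always enough); inconclusive = both conditions met in only one replicate; inactive = neither replicate meets both conditions.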
# Tests used:
# [1] = reducers of endogenous Her2 protein level, primary screen, SKBR3 breast tumor cells, AlphaScreen, ATP viability (AID 461;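 active = Her2 level under about 52% in both replicate screens, with viability over 70% of control, limit read from the data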;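 for Her2 level: lower value means less Her2 protein in the cells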;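 for viability: percent of carrier control wells set as 100% viability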); settings: 18-24 h, measured here: SKBR3 viability, ATP luminescence, at 10 µM
# [2] = biological target: Receptor tyrosine-protein kinase erbB-2 (Homo sapiens) (UniProt P04626); assay: as above; settings: 18-24 h, at 10 µM, stronger effect = lower value
# [3] = SK-BR-3 cell growth inhibitors, pilot screen, 24 h, human (AID 572;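 active = viability at or below 10% of carrier control in both of two separate runs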;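 note: compound exposure lasted between 18 and 24 h rather than exactly 24 h; 100% = carrier-treated control wells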); settings: SK-BR-3 viability, CellTiter-Glo luminescence, at 10 µM, stronger effect = lower value
# [4] = reversal of MRP1-mediated doxorubicin resistance, pilot screen, H69AR cells, doxorubicin co-treatment (AID 601); settings: CellTiter-Glo, 72 h, at 10 µM; for differential viability (reversal): stronger effect = higher value
# [5] = 384-well plate pilot, post-Golgi transport modulator project, inhibition of yeast transport mutant growth (AID 636; in the data active = inhibition above about 31%); settings: absorbance 615 nm, about 18 h, stronger effect = higher value
# [6] = growth suppression of yeast trafficking mutant, preliminary HTS, modulators of trafficking downstream of Golgi apparatus project, 1536-format plate, OD 615 nm (AID 637; in the data active = inhibition above about 30%); settings: yeast transport mutant growth, absorbance 615 nm, 18 h; stronger effect = higher value
# [7] = HUVEC growth inhibition – cell-based, human, primary screen (AID 575;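 active = viability at or below 30% in both replicate assays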;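 note: 100% = median of untreated cell wells with 0.1% DMSO on each plate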); settings: HUVEC proliferation, CellTiter-Glo luminescence, 72 h; at 10 µM; stronger effect = lower value
# [8] = growth inhibitors of H69AR lung tumor, primary screen, human, duplicate replicates (AID 580;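 active = viability at or under a set limit in both replicates, limit being median viability minus 3 SD, cut at about 48% in these data, passing the limit was not always enough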;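 note: 100% = mean luminescence of untreated wells and 0% = no signal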); settings: H69AR lung tumor cells viability, ATP luminescence, 72 h; at 10 µM; stronger effect = lower value
# [9] = Restrictive medium S. cerevisiae growth inhibition, OD615, pilot screen of yeast lifespan reduction project, restrictive growth control (AID 706;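 active = growth inhibition above a set limit, 3 SD over mean compound inhibition, in both replicates, cut at about 43% in these data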;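 note: modified DeaD lifespan yeast strain shifted to restrictive glucose medium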); settings: OD615, 48 h, at 10 µM, stronger effect = higher value
# [10] = viability gain of MRP-1-high H69AR cells under doxorubicin, pilot screen, MRP-1 activator project, CellTiter-Glo, duplicate (AID 807;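 active = viability increase at or above a cutoff of the median across tested compounds plus 3 SD, cut at about 8.5% in these data, passing the limit was not always enough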;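 note: compound pretreatment 18-22 h then 72 h combined with doxorubicin; 0% = doxorubicin alone and 100% = vehicle without doxorubicin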); settings: H69AR viability with doxorubicin, CellTiter-Glo luminescence; at 10 µM; stronger effect = higher value
# [11] = growth suppression of beta-catenin knockout HCT116, pilot screen, human colon tumor cells (AID 823;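 active = cell viability at or below a set limit in both duplicate runs, the limit being the all-compound median minus 4 SD, cut at about 23% in these data, passing the limit was not always enough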;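 note: 0% = wells killed by 20 µM Hyamine and 100% = untreated DMSO cell wells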); settings: CellTiter-Glo, 60 h, at 10 µM, stronger effect = lower value
# [12] = growth suppression of PTEN-deleted HCT116, pilot screen, cell-based, HCT116 clonal line, CellTiter-Glo (AID 824;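 active = viability at or below 27.92% in each of two runs, the all-compound median minus 4 SD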;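 note: 0% = 20 µM Hyamine control and 100% = vehicle cell control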); settings: 60 h, at 10 µM, stronger effect = lower value
# [13] = inhibitors of the yeast RAM network, pilot screen, dse1pr::URA3 reporter, 5-FOA selection (AID 869;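 active = inhibition over a set limit, the all-compound mean plus 3 SD, in both replicate runs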;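 note: 0% = DMSO wells with no growth and 100% = 10 µM 1-NA-PP1 with full growth; RAM network block rescues cells from 5-FOA so hits raise OD615 growth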); settings: S. cerevisiae dse1pr::URA3 5-FOA growth, OD615, 2 d; at 10 µM; stronger effect = higher value; strain carries analog-sensitive mutant Cbk1 kinase
# [14] = H69AR cells + 2 uM doxorubicin, measured here: viability with 2 uM doxorubicin, stronger effect = lower value
# [15] = H69AR cells, compound alone cytotoxicity
# Sequence of Receptor tyrosine-protein kinase erbB-2 (Homo sapiens) (P04626 whole entry, looked up): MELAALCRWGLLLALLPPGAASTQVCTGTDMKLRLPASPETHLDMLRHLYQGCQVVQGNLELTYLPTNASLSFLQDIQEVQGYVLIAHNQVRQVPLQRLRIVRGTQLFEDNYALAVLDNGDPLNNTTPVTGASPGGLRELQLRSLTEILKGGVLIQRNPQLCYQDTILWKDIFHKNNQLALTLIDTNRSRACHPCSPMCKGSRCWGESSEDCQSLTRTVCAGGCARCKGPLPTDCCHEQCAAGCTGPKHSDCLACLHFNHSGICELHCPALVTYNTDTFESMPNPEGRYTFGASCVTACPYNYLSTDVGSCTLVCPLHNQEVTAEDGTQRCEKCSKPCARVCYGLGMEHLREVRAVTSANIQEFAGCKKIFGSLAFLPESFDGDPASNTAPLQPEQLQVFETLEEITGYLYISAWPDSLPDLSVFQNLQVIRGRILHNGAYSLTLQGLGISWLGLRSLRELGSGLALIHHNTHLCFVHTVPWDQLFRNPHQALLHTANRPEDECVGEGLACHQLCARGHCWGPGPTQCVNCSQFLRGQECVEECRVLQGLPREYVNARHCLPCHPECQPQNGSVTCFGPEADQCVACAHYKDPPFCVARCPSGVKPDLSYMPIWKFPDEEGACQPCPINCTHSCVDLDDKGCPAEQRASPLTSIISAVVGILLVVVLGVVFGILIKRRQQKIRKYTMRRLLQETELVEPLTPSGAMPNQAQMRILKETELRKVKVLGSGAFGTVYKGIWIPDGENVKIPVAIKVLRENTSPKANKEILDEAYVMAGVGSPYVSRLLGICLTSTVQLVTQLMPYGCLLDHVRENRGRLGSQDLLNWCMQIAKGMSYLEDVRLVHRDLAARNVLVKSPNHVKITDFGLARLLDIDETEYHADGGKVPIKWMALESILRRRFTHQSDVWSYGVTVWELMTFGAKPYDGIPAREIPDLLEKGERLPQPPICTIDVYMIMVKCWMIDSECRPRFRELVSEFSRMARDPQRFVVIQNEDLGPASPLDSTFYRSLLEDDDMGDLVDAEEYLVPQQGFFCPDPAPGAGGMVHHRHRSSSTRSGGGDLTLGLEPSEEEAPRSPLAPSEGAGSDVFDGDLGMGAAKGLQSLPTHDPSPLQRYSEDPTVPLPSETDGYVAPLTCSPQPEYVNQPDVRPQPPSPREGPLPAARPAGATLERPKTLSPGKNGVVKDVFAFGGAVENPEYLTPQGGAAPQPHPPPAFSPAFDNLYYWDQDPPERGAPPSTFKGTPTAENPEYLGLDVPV
smiles,measurement,setting,value
CCCc1cc(-n2ccnc2)n2c(nc3ccccc32)c1C#N,viability,[1],89.5%
same,Her2 level,[2],74% (inactive)
same,viability,[3],89.5% (inactive)
same,differential viability (reversal),[4]; H69AR cells + 2 uM doxorubicin,-10.1% (inactive)
same,viability,[4]; [14],55.8%
same,viability,[4]; [15],45.8%
same,inhibition,[5],-3.92% (inactive)
same,inhibition,[6],2.06% (inactive)
CNCCC=C1c2ccccc2CCc2ccccc21,viability,[3],23%
same,viability,[7],71.6% (inactive)
same,viability,[8],80.1% (inactive)
same,differential viability (reversal),[4]; H69AR cells + 2 uM doxorubicin,4.63% (inactive)
same,viability,[4]; [14],75.5%
same,viability,[4]; [15],80.1%
N#Cc1ccccc1Cn1c(=O)n(Cc2ccc(C(=O)NCc3ccco3)cc2)c(=O)c2sccc21,viability,[1],75.5%
same,Her2 level,[2],80% (inactive)
same,viability,[3],75.5% (inactive)
same,viability,[8],77.8% (inactive)
same,differential viability (reversal),[4]; H69AR cells + 2 uM doxorubicin,9.52% (inactive)
same,viability,[4]; [14],68.3%
same,viability,[4]; [15],77.8%
same,inhibition,[5],-1.28% (inactive)
same,inhibition,[6],-1.67% (inactive)
same,growth inhibition,[9],-22.5% (inactive)
same,viability increase,[10],-4.44% (inactive)
same,viability,[11],91.3% (inactive)
same,viability,[12],79.5% (inactive)
same,inhibition,[13],2.11% (inactive)
Cc1ccc(O)c(-c2cc3ccccc3[nH]2)c1,viability,[1],105%
same,Her2 level,[2],87% (inactive)
same,viability,[3],105% (inactive)
same,viability,[8],70.2% (inactive)
same,differential viability (reversal),[4]; H69AR cells + 2 uM doxorubicin,11.1% (inactive)
same,viability,[4]; [14],59.2%
same,viability,[4]; [15],70.2%
same,inhibition,[5],-8.92% (inactive)
same,inhibition,[6],0.33% (inactive)
CCN(CCCCOC(=O)c1ccc(OC)c(OC)c1)C(C)Cc1ccc(OC)cc1 (centres undefined),viability,[3],88% (inactive)
same,viability,[7],64.4% (inactive)
same,viability,[8],78.9% (inactive)
same,differential viability (reversal),[4]; H69AR cells + 2 uM doxorubicin,6.16% (inactive)
same,viability,[4]; [14],72.8%
same,viability,[4]; [15],78.9%
O=C1[C@@H]2C(c3ccccc3Cl)=NO[C@@H]2C(=O)N1Cc1ccccc1,viability,[3],96% (inactive)
same,viability,[7],116% (inactive)
same,viability,[8],104% (inactive)
same,differential viability (reversal),[4]; H69AR cells + 2 uM doxorubicin,4.24% (inactive)
same,viability,[4]; [14],100%
same,viability,[4]; [15],104%
same,inhibition,[5],-6.76% (inactive)
same,inhibition,[6],3.09% (inactive)
CCOc1ccc2nc(NC(=O)CSc3nc4ccccc4c(=O)n3Cc3ccco3)sc2c1,viability,[1],82.5%
same,Her2 level,[2],84% (inactive)
same,viability,[3],82.5% (inactive)
same,viability,[8],45.2% (active)
same,differential viability (reversal),[4]; H69AR cells + 2 uM doxorubicin,-0.105% (inactive)
same,viability,[4]; [14],45.4%
same,viability,[4]; [15],45.2%
same,inhibition,[5],-5.95% (inactive)
same,inhibition,[6],-1.97% (inactive)
CCOC(=O)c1c(C)oc2c1c1c(c3ccccc32)OCN(Cc2cccnc2)C1,viability,[1],83.5%
same,Her2 level,[2],75% (inactive)
same,viability,[3],83.5% (inactive)
same,differential viability (reversal),[4]; H69AR cells + 2 uM doxorubicin,29.8% (inactive)
same,viability,[4]; [14],21.8%
same,viability,[4]; [15],51.6%
same,inhibition,[5],-0.39% (inactive)
same,inhibition,[6],-5.33% (inactive)
CCOC(=O)c1cc(-c2ccc3c(c2)OCO3)nc2onc(C)c12,viability,[1],110%
same,Her2 level,[2],89.5% (inactive)
same,viability,[3],110% (inactive)
same,viability,[8],67.2% (inactive)
same,differential viability (reversal),[4]; H69AR cells + 2 uM doxorubicin,-3.71% (inactive)
same,viability,[4]; [14],70.9%
same,viability,[4]; [15],67.2%
same,inhibition,[5],-4.93% (inactive)
same,inhibition,[6],2.9% (inactive)
CCOC(=O)N1CCC(NC(=O)c2ccc3nc(N4CCOCC4)sc3c2)CC1,viability,[1],102%
same,Her2 level,[2],105% (inactive)
same,viability,[3],102% (inactive)
same,viability,[8],97.1% (inactive)
same,differential viability (reversal),[4]; H69AR cells + 2 uM doxorubicin,-2.62% (inactive)
same,viability,[4]; [14],99.7%
same,viability,[4]; [15],97.1%
same,inhibition,[5],-4.74% (inactive)
same,inhibition,[6],-0.32% (inactive)
CC(=O)SCCC(=O)Nc1ccccc1,viability,[3],88% (inactive)
same,viability,[7],87.2% (inactive)
same,viability,[8],92.5% (inactive)
same,differential viability (reversal),[4]; H69AR cells + 2 uM doxorubicin,5.22% (inactive)
same,viability,[4]; [14],87.3%
same,viability,[4]; [15],92.5%
same,inhibition,[5],-7.12% (inactive)
same,inhibition,[6],0.81% (inactive)
O=C(CCCCCn1c(=S)[nH]c2cc3c(cc2c1=O)OCO3)N1CCN(Cc2ccccc2)CC1,viability,[1],83%
same,Her2 level,[2],77.5% (inactive)
same,viability,[3],83% (inactive)
same,differential viability (reversal),[4]; H69AR cells + 2 uM doxorubicin,7.46% (inactive)
same,viability,[4]; [14],55.3%
same,viability,[4]; [15],62.7%
same,inhibition,[5],-4.73% (inactive)
same,inhibition,[6],-0.66% (inactive)
CCCc1ccc(Oc2cn[nH]c2-c2ccc(O)c(C)c2O)cc1,viability,[1],106%
same,Her2 level,[2],76.5% (inactive)
same,viability,[3],106% (inactive)
same,differential viability (reversal),[4]; H69AR cells + 2 uM doxorubicin,-26.3% (inactive)
same,viability,[4]; [14],34.6%
same,viability,[4]; [15],8.33%
same,inhibition,[5],100% (active)
same,inhibition,[6],100% (active)
CNCCCC1c2ccccc2C=Cc2ccccc21,viability,[3],82% (inactive)
same,viability,[7],69.5% (inactive)
same,viability,[8],92% (inactive)
same,differential viability (reversal),[4]; H69AR cells + 2 uM doxorubicin,15.2% (inactive)
same,viability,[4]; [14],76.7%
same,viability,[4]; [15],92%
COC(=O)c1nnn(-c2ccccc2)c1N,viability,[3],103% (inactive)
same,viability,[7],100% (inactive)
same,viability,[8],103% (inactive)
same,differential viability (reversal),[4]; H69AR cells + 2 uM doxorubicin,-1.73% (inactive)
same,viability,[4]; [14],105%
same,viability,[4]; [15],103%
same,inhibition,[5],-1.82% (inactive)
same,inhibition,[6],3.61% (inactive)
COC(=O)c1sc(S(=O)(=O)N2CCN(c3ccccc3)CC2)c(C(=O)OC)c1C,viability,[3],69% (inactive)
same,viability,[7],96.1% (inactive)
same,viability,[8],85.6% (inactive)
same,differential viability (reversal),[4]; H69AR cells + 2 uM doxorubicin,-1.87% (inactive)
same,viability,[4]; [14],87.5%
same,viability,[4]; [15],85.6%
same,inhibition,[5],-8.63% (inactive)
same,inhibition,[6],4% (inactive)
Cn1c(=O)n(CCN2CCOCC2)c(=O)c2c1nc1n2CCN1c1ccccc1,viability,[1],41.5%
same,Her2 level,[2],102% (inactive)
same,viability,[7],52.8% (inactive)
same,viability,[8],67.9% (inactive)
same,differential viability (reversal),[4]; H69AR cells + 2 uM doxorubicin,4.43% (inactive)
same,viability,[4]; [14],63.5%
same,viability,[4]; [15],67.9%
same,inhibition,[5],3.51% (inactive)
same,inhibition,[6],-2.54% (inactive)
CCSCc1nnc(SCC(=O)Nc2cccc(SC)c2)n1C,viability,[3],66% (inactive)
same,viability,[7],84.3% (inactive)
same,viability,[8],90.3% (inactive)
same,differential viability (reversal),[4]; H69AR cells + 2 uM doxorubicin,-14.9% (inactive)
same,viability,[4]; [14],105%
same,viability,[4]; [15],90.3%
same,inhibition,[5],-6.58% (inactive)
same,inhibition,[6],-0.18% (inactive)
